# Measurements reported in PubChem BioAssay (EPA / NIEHS).
# Where “and” joins values, the source holds several entries; their conditions need not be identical. Equal values may be shown once. Results filed as inconclusive are left out. Calls of active or inactive are those of the source. The calls were made as follows, unless noted: active = hit-call score of the fitted dose curve at least 0.9, where 1 is the maximum; inactive = score below 0.9.
# Legend:
# [1] = CCTE_Shafer_MEA_dev_network_spike_number: CCTE's Neural Network Formation Assay for Number of Network Spikes, Shafer Lab (AID 2284048);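 also: synchronized bursts across electrodes counted on days 5 7 9 12 and integrated as AUC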;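 as to AC50: fit as a loss of signal meaning fewer network spikes than DMSO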
# Outline: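 Rat cortical primary cultures on 48-well MEA (16 electrodes/well); continuous exposure DIV 0–12, full medium and treatment exchange DIV 5, 9. Readout: network spike count, AxIS adaptive detection, recordings DIV 5/7/9/12 collapsed to AUC; loss-of-signal fit, DMSO baseline.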
# [2] = CCTE_Shafer_MEA_dev_spike_duration_mean: CCTE's Neural Network Formation Assay for Mean Spike Duration, Shafer Lab (AID 2284051);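 also: mean network spike duration pooled as area under curve over DIV 5 to 12 recordings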;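 as to AC50: potency for a decrease in mean network spike duration versus DMSO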
# Outline: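 Spontaneous activity was recorded on days 5, 7, 9 and 12 from rat cortical cultures grown on microelectrode arrays and dosed continuously from day 0, with media and compound renewed after the DIV 5 and 9 recordings. Network-spike duration was collapsed by area under the curve.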
# [3] = CCTE_Shafer_MEA_dev_network_spike_duration_std: CCTE's Neural Network Formation Assay for Standard Deviation of Network Spike Duration, Shafer Lab (AID 2284052);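 also: hits are decreases in network spike duration SD versus DMSO vehicle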
# Outline: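 Network spike duration variability was collapsed across recordings on days 5, 7, 9 and 12 by trapezoidal area-under-curve and fitted downward against DMSO. Cultures were rat cortical neurons on PEI-coated MEA plates, dosed continuously from plating, refed with compound DIV 5/9.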
# [4] = CCTE_Shafer_MEA_dev_per_network_spike_spike_number_mean: CCTE's Neural Network Formation Assay for Mean Number of Spikes in a Network Spike, Shafer Lab (AID 2284053);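 as to AC50: fitted as decrease in spikes per network spike relative to DMSO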
# Outline: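 Mean spike count within each network spike, taken in a 0.05 s window at its peak, was recorded on days 5, 7, 9 and 12 and integrated as trapezoidal area under the curve. Rat cortical cultures on MEA plates received continuous compound from day 0, refreshed at medium changes on DIV 5 and 9.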
# [5] = CCTE_Shafer_MEA_dev_per_network_spike_spike_percent: CCTE's Neural Network Formation Assay for Percent of Spikes in a Network Spike, Shafer Lab (AID 2284054)
# Outline: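 Read-out: percent of spikes falling in a 0.05 s window at network-spike peak, from spontaneous MEA recordings on days 5, 7, 9 and 12; trapezoidal AUC; loss of signal versus DMSO. Rat cortical cultures, compound present throughout.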
# [6] = CCTE_Shafer_MEA_dev_AB: CCTE's Alamar Blue Assay for Cytotoxicity in the Neural Network Formation Assay, Shafer Lab (AID 2284083; active = hit-call score of the fitted dose curve at least 0.9, where 1 is the maximum;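 also: resazurin reduction fluorescence as viability of cultured neurons; twelve days of exposure from plating with re-dosing on DIV 5 and 9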)
# Outline: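 Resazurin fluorescence, relative to DMSO, gauges viability after twelve days of exposure that began at plating of rat cortical neurons (1.5 x 10^5 cells/well, 48-well MEA); treatment renewed with full medium exchange on DIV 5 and 9.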
# [7] = CCTE_Shafer_MEA_dev_mutual_information_norm: CCTE's Neural Network Formation Assay for Mutual Information Normalization, Shafer Lab (AID 2284091);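 as to AC50: mutual information between electrodes summarised as area under curve across four recording days; potency is for a decrease in mutual information relative to DMSO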
# Outline: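 Neurons from rat cortex were seeded at 1.5 x 10^5 cells/well onto PEI-coated MEAs in a laminin drop, then exposed to compound from day 0 for twelve days. Network recordings on four days gave mutual information, summarised by AUC relative to DMSO.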
# [8] = CCTE_Shafer_MEA_dev_correlation_coefficient_mean: CCTE's Neural Network Formation Assay for Mean Correlation Coefficient, Shafer Lab (AID 2284093);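 as to AC50: well mean pairwise spike train correlation integrated as AUC over recording days 5 to 12; potency fitted for loss of correlation relative to DMSO vehicle wells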
# Outline: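 Primary rat cortical neurons on PEI-coated 48-well MEA plates (16 electrodes/well) were exposed from plating day 0 through DIV12, with compound renewed at DIV5 and 9. Pairwise spike correlations were averaged per well; trapezoidal AUC across DIV5, 7, 9, 12.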
# [9] = CCTE_Mundy_HCI_Cortical_Synap_Neur_Matur_NeuriteSpotCountPerNeuriteLength: CCTE's Synaptogenesis and Neurite Maturation Assay in rat cortical cells for Neurite Spot Count per Neurite Length, Mundy Lab (AID 2284210)
# Outline: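 Read-out: synaptophysin puncta counted along MAP2-stained neurites, normalised to neurite length, by automated high-content imaging. Rat cortical cells; AraC DIV 5; chemical dosing DIV 7; termination DIV 12. DMSO baseline.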
# [10] = CCTE_Shafer_MEA_acute_LDH: CCTE's Lactate Dehydrogenase Assay for Cytotoxicity in the Neural Acute Assay, Shafer Lab (AID 2284086; active = hit-call score of the fitted dose curve at least 0.9, where 1 is the maximum;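 also: active means LDH release rises above DMSO vehicle level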)
# Outline: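 Medium collected from MEA wells of primary rat cortical cultures (DIV 13 or 15) immediately after 40 min chemical exposure is assayed spectrophotometrically for lactate dehydrogenase activity. Endpoint fitted in positive direction versus DMSO.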
# [11] = CCTE_Shafer_MEA_dev_LDH: CCTE's Lactate Dehydrogenase Assay for Cytotoxicity in the Neural Network Formation Assay, Shafer Lab (AID 2284068; active = hit-call score of the fitted dose curve at least 0.9, where 1 is the maximum;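 also: exposure for twelve days from plating with re-dosing on DIV 5 and 9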)
# Outline: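 Primary rat cortical neurons were cultured on PEI-coated MEA plates and exposed from plating through day 12, with compound renewed at medium changes on DIV 5 and 9. LDH activity was read spectrophotometrically; loss of signal versus DMSO indicates reduced viability.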
structure (smiles),measurement,setting,value
NNC(=O)c1ccncc1,outcome,[1],inactive
same,outcome,[2],inactive
same,outcome,[3],inactive
same,outcome,[4],inactive
same,outcome,[5],inactive
same,outcome,[6],inactive
same,outcome,[7],inactive
same,outcome,[8],inactive
same,outcome,[9],inactive
FC(F)(F)C(F)(F)C(F)(F)C(F)(F)C(F)(F)C(F)(F)I,outcome,[1],inactive
same,outcome,[2],inactive
same,outcome,[3],inactive
same,outcome,[4],inactive
same,outcome,[5],inactive
same,outcome,[7],inactive
same,outcome,[8],inactive
c1ccc(C(O[C@@H]2CCCN(CCc3ccc4c(c3)OCO4)C2)c2ccccc2)cc1,outcome,[10],inactive
COCc1nnc(-c2ccc[n+]([O-])c2)n1-c1c(Cl)c(Cl)cc2[nH]c(=O)c(=O)[nH]c12,outcome,[10],inactive
CCCc1ccccc1,outcome,[10],inactive
Cn1c(=O)c2[nH]cnc2n(C)c1=O,outcome,[10],inactive
OCCC(F)(F)C(F)(F)C(F)(F)C(F)(F)F,outcome,[1],inactive
same,outcome,[2],inactive
same,outcome,[3],inactive
same,outcome,[4],inactive
same,outcome,[5],inactive
same,outcome,[7],inactive
same,AC50,[8],3.75 µM (active)
FC(F)(F)COC(OCC(F)(F)F)OCC(F)(F)F,outcome,[1],inactive
same,outcome,[2],inactive
same,outcome,[3],inactive
same,outcome,[4],inactive
same,outcome,[5],inactive
same,outcome,[11],inactive
same,outcome,[7],inactive
same,outcome,[8],inactive
c1ccc2c(c1)-c1cccc3c1c-2cc1ccccc13,outcome,[1],inactive
same,AC50,[2],4.48 µM (active)
same,outcome,[3],inactive
same,outcome,[4],inactive
same,outcome,[5],inactive
same,outcome,[11],inactive
same,outcome,[6],inactive
same,AC50,[7],1.35 µM (active)
same,outcome,[8],inactive
CCN(CC)C(=S)SSC(=S)N(CC)CC,AC50,[1],102 nM (active) and 52.1 nM (active)
same,AC50,[2],106 nM (active) and 47.6 nM (active)
same,AC50,[3],100 nM (active) and 40.6 nM (active)
same,AC50,[4],102 nM (active) and 55.3 nM (active)
same,AC50,[5],161 nM (active) and 86.3 nM (active)
same,AC50,[11],120 nM (active) and 58 nM (active)
same,AC50,[6],146 nM (active) and 58.6 nM (active)
same,AC50,[7],94.3 nM (active) and 37.8 nM (active)
same,AC50,[8],110 nM (active) and 63.3 nM (active)
